The list is not random: actives were taken first. Their share in the collection is about 2.4%.
Cruzain Triton: blocks cruzain activity in presence of Triton detergent. Potency, µM, for inactives: max response, negative = inhibition, actives largely listed as inhibitors. actives 0.43% (n = 200,000). purified cruzain, Z-FR-AMC fluorescence, 0.01% Triton. AID 1478;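 also: plate controls were neutral wells for no effect and buffer without enzyme for full effect; nearly all actives have a fitted effect of over 40% in size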
Target sequence (P25779 123-467 limits assumed): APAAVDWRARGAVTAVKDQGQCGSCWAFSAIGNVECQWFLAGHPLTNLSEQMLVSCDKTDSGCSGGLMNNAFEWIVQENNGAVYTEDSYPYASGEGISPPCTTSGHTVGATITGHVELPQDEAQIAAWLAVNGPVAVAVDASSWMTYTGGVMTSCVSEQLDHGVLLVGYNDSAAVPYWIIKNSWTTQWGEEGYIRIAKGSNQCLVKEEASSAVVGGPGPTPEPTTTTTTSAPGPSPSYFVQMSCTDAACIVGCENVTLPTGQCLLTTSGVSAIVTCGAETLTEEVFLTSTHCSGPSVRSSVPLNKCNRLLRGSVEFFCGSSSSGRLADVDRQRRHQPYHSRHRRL
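Cysteine protease activity tested under reducing, mildly acidic conditions (100 mM sodium acetate pH 5.5, 5 mM DTT) plus 0.01% Triton X-100. Cruzain 1.5 nM; substrate Z-FR-AMC 2 uM; 15 min compound preincubation at room temperature.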
Cruzain inh noDet: cruzain (T. cruzi) inhibition without detergent | actives 2.3% (n = 200,000) | Potency, µM, for the others: max response, negative = inhibition, most hits filed as inhibitors | purified cruzain, Z-FR-AMC fluorescence, no detergent | AID 1476;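 also: plate controls were enzyme without inhibitor for no effect and buffer without enzyme for full effect; nearly all actives have a fitted effect of over 40% in size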
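Purified cruzain at 1.5 nM, pre-incubated 15 min with compound at room temperature in 100 mM sodium acetate pH 5.5, 5 mM DTT, 0.00005% Triton X-100. Reaction started with 2 uM Z-FR-AMC; AMC fluorescence increase over 60 s gives rate.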
Papain counter: papain (Carica papaya) inhibition counter-screen. purified papain, Z-FR-AMC fluorescence cleavage. shares compounds with Cruzain Triton. actives 41% (n = 410). Potency, µM, inactives show max response, negative = inhibition, usual class: inhibitors;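 also: 0% = no-compound wells and -100% = no-enzyme wells; nearly all actives have a fitted effect of over 35% in size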
Target sequence (P00784 whole entry, looked up): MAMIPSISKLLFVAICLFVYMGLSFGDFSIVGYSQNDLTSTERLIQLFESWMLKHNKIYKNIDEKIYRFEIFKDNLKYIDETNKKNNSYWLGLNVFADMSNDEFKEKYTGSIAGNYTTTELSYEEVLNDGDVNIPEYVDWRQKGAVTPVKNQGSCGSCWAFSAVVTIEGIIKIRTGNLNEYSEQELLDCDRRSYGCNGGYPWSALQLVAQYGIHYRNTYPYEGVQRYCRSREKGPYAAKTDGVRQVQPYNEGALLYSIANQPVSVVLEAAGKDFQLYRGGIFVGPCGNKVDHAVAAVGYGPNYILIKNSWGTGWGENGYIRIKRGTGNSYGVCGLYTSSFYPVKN
Active calls of the source: *; ? = inconclusive; . = no result given. Calls follow the shape of the dose curve; as a rule, active = well fitted curve in the direction sought with a large enough effect; inconclusive = small, poorly fitted or top-dose-only effect, or another doubt; inactive = no such curve, though single readings can be large; an effect the other way counts as inactive or inconclusive. Potency is read from the fitted curve at half-maximal effect.

SMILES	Cruzain Triton	Cruzain inh noDet	Papain counter
COc1ccc(-c2cc(C(F)(F)F)nc(SCCC(=O)Nc3ccc(NC(C)=O)cc3)n2)cc1	-1.2%	1.5%	.
CC1=NOC(=O)/C1=C\c1ccc(-c2cccc(Cl)c2)o1	-21.8%	?	.
Cc1ccccc1N1CCN(C2=NC(=O)/C(=C\c3cccs3)S2)CC1	-14.1%	?	.
O=C1C[C@H]2OCC=C3CN4CC[C@@]5(C(=O)O)[C@H](N1)C2[C@H]3C[C@H]45 (stereo not given in full)	0.3%	3.7%	.
Cc1cc(C(=O)N/N=C/c2cccc([N+](=O)[O-])c2)c(C)n1-c1ccccc1	-5.0%	-25.1%	.
N#Cc1nc(Nc2ccc(-c3ccccc3)cc2)nc(NC2CCCC2)n1	.	.	3.55µM*
CN(CCNC(=O)c1cc2c(=O)n(C)c3ccccc3c2n1C)Cc1ccccc1	14.1µM*	?	-18.3%
CCc1cc2c(cc3c(=O)n(CC(=O)N4CCC(C)CC4)nc(CC)n32)s1	-2.3%	-3.4%	.
O=[N+]([O-])c1cccc(-c2nc(-c3cccs3)c(-c3cccs3)[nH]2)c1	-1.0%	?	.
COc1cc(/C=c2\sc3n(c2=O)CCCN=3)ccc1O	-4.0%	-1.8%	.
O=C(Nc1nc2ccc(S(=O)(=O)N3CCCC3)cc2s1)c1ccc(F)cc1	-0.3%	-5.3%	.
COc1cccc(NC(=O)c2ccc(CNS(=O)(=O)c3ccc4c(c3)C(C)(C)C(=O)N4C)cc2)c1	-2.7%	6.8%	.
CCOC(=O)c1cnc2ccc(Br)cc2c1NCCN1CCOCC1	-2.8%	-15.9%	.
Cc1csc(NC(=O)CSc2nnc(C)n2Cc2ccco2)n1	1.3%	-0.1%	.
CN1C(=O)/C(=N\OC(=O)c2cccc3ccccc23)c2ccccc21	3.16µM*	7.94µM*	15.8µM*
Cc1ccc(NC(=O)c2sc3ccccc3c2Cl)cc1	-1.2%	-9.3%	.
COc1ccccc1NC(=O)c1sc2ncn(Cc3ccc(C)cc3)c(=O)c2c1C	6.5%	-9.2%	.
COC(=O)c1cc2sc(Cl)cc2n1Cc1cc(C)ccc1C	-2.8%	-8.5%	.
COc1cccc(Nc2nc(C#N)nc(NC3CCCC3)n2)c1	.	.	0.282µM*
Cc1ccccc1CN1C(=O)c2ccccc2S(=O)c2ccc(C(=O)NCc3ccco3)cc21 (stereo not given)	0.2%	-14.2%	.
COCc1cc(Sc2ccc(Cl)cc2)nc(-c2ccccc2)n1	0.0%	-6.4%	.
CC1=CN2C(=N)/C(=C/c3ccc(C)o3)C(=O)N=C2S1	-9.2%	-10.9%	.
CCOC(=O)c1ccc(CN(Cc2ccc(C)cc2)S(=O)(=O)c2ccc(F)c(C(=O)Nc3ccc(C)c(F)c3)c2)cc1	0.2%	-9.4%	.
COC(=O)C(Sc1nc(C)cc(C)c1C#N)c1ccccc1 (stereo not given)	-0.5%	-3.9%	.
N#Cc1nc(Nc2ccc(F)cc2)nc(NC2CCCC2)n1	.	.	0.447µM*
SMILES	Cruzain Triton	Cruzain inh noDet	Papain counter
COc1ccc(-c2cc(C(=O)N/N=C/c3sccc3C)c3ccccc3n2)c(OC)c1	-11.2%	?	.
COc1ccc(Br)cc1Cn1nnc(C(=O)Nc2ccc(C)cc2C)c1N	-2.5%	?	.
Fc1ccc(C2CC(c3ccco3)=NN2c2ccccc2)cc1 (stereo not given)	-3.3%	?	.
COc1ccccc1CNC(=O)CCc1c(C)nc2c(c(C)nn2-c2ccc(C)c(C)c2)c1C	-0.7%	2.4%	.
O=C(Nc1ccccc1OCc1cc(=O)n2ccccc2n1)Nc1ccccc1C(F)(F)F	1.4%	-11.2%	.
COc1cccc(OC)c1Cn1nnc2c(=O)[nH]c(C3CCN(C(=O)c4ccccc4)CC3)nc21	-2.1%	19.4%	.
Clc1ccc(-c2nnn3c2nc(N2CCCCC2)c2ccccc23)cc1	-0.2%	-7.8%	.
O=C(CNC(=O)c1ccccc1)OC(C(=O)Nc1cc(C(F)(F)F)ccc1Cl)c1ccccc1 (stereo not given)	7.08µM*	10µM*	-17.2%
N#Cc1nc(NCC2CC2)nc(Nc2ccccc2)n1	.	.	1.26µM*
O=C(N[C@@H](Cc1ccccc1)C(=O)CCl)OCc1ccccc1	0.159µM*	0.316µM*	5.01µM*
C/C(CC(=O)Nc1ccc(Cl)c(Cl)c1)=N\NC(N)=S	0.501µM*	0.316µM*	-14.9%
COc1ccc(OC)c(NC(=O)C(NS(=O)(=O)c2ccc3c(c2)CCCC(=O)N3)C(C)C)c1 (stereo not given)	0.3%	3.7%	.
Cc1ccc(S(=O)(=O)c2nc(-c3ccco3)oc2NCC2CCCO2)cc1 (stereo not given)	11.2µM*	10µM*	-13.7%
O=C(Cn1c(=O)c2ccccc2n(CC(=O)Nc2ccccc2F)c1=O)NCCc1ccccc1	0.9%	-15.8%	.
COC(=O)CC[C@@H](C)C1CC[C@H]2[C@H]3CC[C@H]4C[C@@H]5CCC4(C)[C@@]3(O5)[C@@H](Br)[C@@H](Br)[C@@]12C (stereo not given in full)	-2.5%	-14.0%	.
COc1cccc2c1OC(=O)CC2c1ccc(C)cc1 (stereo not given)	-2.2%	-2.1%	.
FC(F)Sc1ccc(N=C2NN=C(c3ccc4c(c3)OCCO4)CS2)cc1	0.3%	3.16µM*	-12.3%
C=CCn1c(SCC(=O)Nc2cc3oc4ccccc4c3cc2OC)nnc1-c1cnccn1	0.1%	?	4.5%
CNC(=O)c1ccc2nc(-c3ccccc3)c(-c3ccccc3)nc2c1	.	.	-19.6%
COc1ccc2[nH]c(=O)c(NC(N)=S)nc2c1	2.24µM*	1.26µM*	-8.6%
N#C/C(=C/c1ccc(Cl)cc1)c1nc(-c2ccc(Br)cc2)cs1	-1.7%	-9.3%	.
Cc1ccc(S(=O)(=O)NCC(=O)OCC(=O)Nc2ncc(Cl)cc2Cl)cc1	20µM*	25.1µM*	-29.9%
Cc1nnc(-c2ccc(Oc3ccc(Br)cc3)c([N+](=O)[O-])c2)o1	-3.1%	4.5%	.
NC(=S)N/N=C\c1ccc(-c2cccc(Cl)c2Cl)o1	0.631µM*	0.631µM*	2.82µM*
O=C(/C=C/c1ccc2c(c1)OCO2)Nc1nc2ccccc2s1	-0.5%	-11.1%	.
SMILES	Cruzain Triton	Cruzain inh noDet	Papain counter
COC(=O)N/N=C\c1ccc(-c2cc(Cl)c(Cl)cc2Cl)o1	-4.2%	?	.
O=C(NCCc1nc2ccccc2[nH]1)c1cc([N+](=O)[O-])cc([N+](=O)[O-])c1	3.55µM*	-3.7%	4.9%
N#Cc1nc(Nc2cccc3ccccc23)nc(NC2CCCC2)n1	.	.	4.47µM*
Cc1cccc(OCCCn2c(CCNC(=O)C(C)C)nc3ccccc32)c1	-2.4%	15.6%	.
O=C(N/N=C\c1ccccc1O)c1ccccc1O	-10.0%	31.6µM*	6.8%
O=C(Nc1ccc(Cl)cc1C(=O)c1ccccc1)c1ccccc1	1.0%	-16.6%	.
CSc1nc(N)nc(SCC(=O)C23CC4CC(CC(C4)C2)C3)c1C#N	-4.3%	-15.6%	.
Cn1ncnc2c(=O)n(C)c(=O)nc1-2	1.26µM*	1.26µM*	11.0%
CCOc1ccc(-n2c(=O)c3c4c(sc3n(CC(=O)Nc3cccc(C(F)(F)F)c3)c2=O)CCCCC4)cc1	-4.8%	-17.2%	.
CCOC(=O)N1CCN(C(=O)CN(c2ccc(C)cc2C)S(=O)(=O)c2ccccc2)CC1	-0.5%	?	.
O=C(c1ccc(OCCN2CCCCC2)cc1)c1c(-c2ccc(O)cc2)sc2cc(O)ccc12	-5.3%	-11.7%	-2.7%
CCOC(=O)N1CCC(=C2c3ccc(Cl)cc3CCc3cccnc32)CC1	-5.4%	?	-8.7%

Assay outcomes from PubChem.
